Several values for one entry are separate records, joined by “and”; a condition that tells them apart may be missing. Equal entries are not always repeated. Inconclusive results are not listed. Activity calls are given as the source filed them. Calls follow the shape of the dose curve; as a rule, active = well fitted inhibition curve with a large enough effect; inconclusive = small, poorly fitted or top-dose-only effect; inactive = flat fitted curve, though single readings scatter.
tested on: HEK293; assay: Cytotoxic Profiling of Annotated Libraries Using Quantitative High-Throughput Screening (AID 1296008); details: Five cell lines viability, CellTiter-Glo ATP luminescence, 48-72 h; max response: stronger effect = lower value; also: nearly all actives have a fitted effect of over 60% in size
Text: Cell-based phenotypic screening is a commonly used approach to discover biological pathways, novel drug targets, chemical probes and high-quality hit-to-lead molecules. Many hits identified from high-throughput screening campaign are ruled out through a series of follow-up potency, selectivity/specificity, and cytotoxicity assays. Prioritization of molecules with little or no cytotoxicity for a more in-depth downstream evaluation influence the future direction of projects, so cytotoxicity profiling of the screening libraries at early stage is essential for increasing the likelihood of candidate success. […] For the annotated library, we also examined the primary targets and mechanistic pathways regularly associated with cell death. To our knowledge, this is the first study to use high-throughput screening to profile large libraries for cytotoxicity assessment in both normal and cancer cell lines. In summary, the results generated here constitutes a valuable resource for the scientific community and provides insight on identifying cytotoxic compounds with particular mechanisms of action, and prioritizing compounds with suitable cytotoxicity profile for further evaluation.
A pintool (Kalypsys) was used to transfer 23 nL of compound solution to the 1536-well assay plates. After 48 or 72 hr incubation at 37 degree Celsius, 5% CO2 and 95% humidity, 2.5 uL of CellTiter-Glo (Promega) was dispensed into each well using a dispenser (Aspect Automation, St. Paul, MN) with solenoid valves (Lee Valves, Westbrook CT). Plates were left at room temperature for 10 min before imaging the ATP-coupled luminescence using a ViewLux microplate imager (PerkinElmer, Waltham, MA).
% is scaled to controls: 0 for no effect and ±100 for the full control effect; potency is read from the fitted curve at half-maximal effect.

SMILES | outcome | max response | Potency
CCOC(=O)C(c1c(O)c2ccccc2oc1=O)c1c(O)c2ccccc2oc1=O | inactive |  | 
CC1Sc2c(C(=O)O)c(=O)c3cc(F)c(N4CCNCC4)cc3n21 (stereo not given) |  | 4.19% (inactive) | 
COc1cc(CC(C)N)cc2c1OCO2 (stereo not given) |  | -16.7% (inactive) | 
CN1C2CCC(C)(C)C1CC(OC(=O)C(O)(c1cccs1)c1cccs1)C2 (stereo not given) |  | -10.3% (inactive) | 
O=C(O)c1nn(Cc2ccc(Cl)cc2Cl)c2ccccc12 | inactive | -10.4% (inactive) | 
COc1ccc2c3c1O[C@H]1[C@@H](O)C=C[C@H]4[C@@H](C2)N(C)CC[C@@]341 |  |  | 33.7 µM (active)
COc1ccc2[nH]cc(CCN(C(C)C)C(C)C)c2c1 |  | -7.74% (inactive) | 
CC(Cc1ccccc1)NCCCCl (stereo not given) |  | 0.613% (inactive) | 
C[N+]1(CCC(C(N)=O)(c2ccccc2)c2ccccc2)CCCCC1 | inactive |  | 
C[C@@H]1O[C@@H](O[C@@H]2C=C3CC[C@@H]4[C@H](CC[C@]5(C)[C@@H](c6ccc(=O)oc6)CC[C@]45O)[C@@]3(C)CC2)[C@H](O)[C@H](O)[C@H]1O |  |  | 0.0335 µM (active)
COC(=O)C1=CCCN(C)C1 |  | 2.76% (inactive) and 4.85% (inactive) | 
CCOC(=O)c1ncn2c1CN(C)C(=O)c1c(I)cccc1-2 |  | -11.8% (inactive) | 
COc1ccc(OC)c(CC(C)N)c1 (stereo not given) |  | -0.178% (inactive) | 
COc1cc(CC(C)N)c(OC)cc1Br (stereo not given) |  |  | 14.2 µM (active)
CNC(C)Cc1ccccc1OC (stereo not given) |  | -10.8% (inactive) | 
COCC(=O)N(c1c(C)cccc1C)C(C)C(=O)OC (stereo not given) |  | -19.3% (inactive) | 
COc1ccc(CN2CCNCC2)c(OC)c1OC |  | -9.25% (inactive) | 
CCOC(=O)NC(C)(C)Cc1ccc(Cl)cc1 | inactive |  | 
C=CC[C@]1(O)CC[C@H]2[C@@H]3CCC4=CC(=O)CCC4=C3C=C[C@@]21C |  |  | 11.9 µM (active)
Oc1c(Br)cc(Br)cc1Br |  | 2.8% (inactive) | 

SMILES | outcome | max response | Potency
CCC1(c2ccccc2)CCC(=O)NC1=O (stereo not given) |  | -5.95% (inactive) | 
COc1cc(CC#N)cc(OC)c1OC |  | -3.74% (inactive) | 
c1ccc2nc(N3CCNCC3)ccc2c1 |  | -18% (inactive) | 
COP(=O)(OC)C(O)C(Cl)(Cl)Cl (stereo not given) | inactive |  | 
Cc1ccc(N=CN(C)C=Nc2ccc(C)cc2C)c(C)c1 | inactive |  | 
CCOC(C(=O)OCCN(C)C)(c1ccccc1)c1ccccc1 |  | -2.86% (inactive) | 
O=C(O)Cc1ccccc1 |  | -7.97% (inactive) | 
ClC1=C(Cl)C2(Cl)C(CBr)CC1(Cl)C2(Cl)Cl (stereo not given) | inactive |  | 
NC(=O)CN1CCCC1=O | inactive |  | 
COc1cc(C[C@@H](C)N)c(OC)cc1C |  | -43.2% (inactive) | 
O=c1n(Cl)c(=O)n(Cl)c(=O)n1Cl |  | -82.7% (inactive) | 
CCN(CC)C(C)C(=O)c1ccccc1 (stereo not given) |  | -27.4% (inactive) | 
CN1C(=O)[C@@H](NC(=O)c2cc3ccccc3[nH]2)N=C(c2ccccc2)c2ccccc21 |  |  | 11.9 µM (active)
CCCC(C)C1(CC)C(=O)N=C(S)NC1=O (stereo not given) | inactive |  | 
COc1ccc(C(=O)N2CCCC2=O)cc1 | inactive |  | 
Nc1ccccc1C(=O)OCC(O)CO (stereo not given) | inactive |  | 
CC(C)NCC(O)c1ccc(N)c(C#N)c1 (stereo not given) | inactive |  | 
CN1[C@@H]2CC[C@H]1CC(OC(=O)c1cc(Cl)cc(Cl)c1)C2 (stereo not given in full) |  |  | 26.6 µM (active)
O=C(N[C@H]1N=C(c2ccccc2F)c2cccc3c2N(CC3)C1=O)c1cc2ccccc2[nH]1 |  | -7.34% (inactive) | 
